# The full list was thinned out, with hits kept by preference.
# mHTT CaM bind = mutant huntingtin-calmodulin interaction inhibitors – biochemical, AlphaScreen, primary screen; AlphaScreen His-mHTT/GST-CaM binding, luminescence; inhibition, % at 15 µM; 3.6% of 190,000 active
# Pf apPOL block = Pf-apPOL inhibitors, biochemical, fluorescence; Recombinant Pf-apPOL, molecular beacon fluorescence, 1.5 h; Plasmodium falciparum apicoplast DNA polymerase (apPOL); inhibition, % at 10 µM; 0.25% of 210,000 active
# Hits are given with their value; i = inactive; nt = no result shown. No stated cut-off is given here; in the data, active means inhibition above about 50%; inactive means the rest.
SMILES,mHTT CaM bind,Pf apPOL block
CC1CCc2cc(F)cc3c(O)c(C(=O)NCCCN4CCOCC4)c(=O)n1c23 (centres undefined),i,i
CCN(CC)CCCNC(=O)CC(C(=O)N1CCc2ccccc21)n1ccnc1 (centres undefined),i,i
O=C(Nc1ccc(Br)cc1)c1cc(-c2ccc(Br)cc2)on1,i,i
COc1ccc(/C=C2/C(=O)N(c3ccccc3)N=C2C)cc1Br,i,i
COC(=O)[C@H](C(C)C)N(CCCc1cn(Cc2ccc(C)cc2)nn1)S(=O)(=O)c1ccccc1Br,92.9,i
COc1ccc(C2Nc3c(cccc3C(F)(F)F)C3C=CCC32)cc1[N+](=O)[O-] (centres undefined),i,i
O=[N+]([O-])C(/C=C(\Cl)[N+](=O)[O-])=C(Nc1ccccc1)Nc1ccccc1,63,i
NNc1ncnc2ccccc12,100.3,nt
COc1cc(O)c(C(CCN2CCN(c3ccccc3)CC2)c2cc(OC)c(OC)c(OC)c2)c(OC)c1 (centres undefined),100.5,i
CC1CCCN(CC2CCN(S(=O)(=O)CCc3ccccc3)CC2)C1 (centres undefined),i,i
COC(=O)Nc1ccc(S(=O)(=O)Nc2cc(C(C)C)c(O)c(C(C)C)c2)cc1,56,i
O=C(NCc1cccs1)c1ccc2nccnc2c1,nt,i
CCC(=O)Nc1nc(C)c(-c2csc(Nc3cc(C)ccn3)n2)s1,i,i
O=C(Nc1nnc2ccccn12)c1ccccc1Br,100.3,i
COc1ccc(C2CCCN2Cc2cc(OC)cc(OC)c2)cc1 (centres undefined),i,i
COCCNC(=O)c1ccc2nc(-c3ccco3)c(-c3ccco3)nc2c1,59,i
O=C(c1cc2cn(C3CCCC3)cc2s1)N1CCSCC1,i,i
Cc1cccc(C(=O)N2CCC(=O)N([C@H](COCc3cccc(Cl)c3)Cc3ccccc3)CC2)c1,98.8,i
COc1cccc(N2CCN(C(=O)C3CCCN(c4cnn(C)c(=O)c4)C3)CC2)c1 (centres undefined),i,i
CC1CN(C(=O)Cc2cccnc2)CC1c1nc(-c2ccncc2)no1 (centres undefined),i,i
O=C(Nc1sc2c(c1C(=O)Nc1ccc(Br)cc1)CCCCC2)c1cccnc1,i,i
Fc1ccccc1Nc1ncc2c(n1)CCN(Cc1ccc3c(c1)OCCO3)C2,i,i
COc1cccc(OC)c1OCC(O)CN1CCN(c2cccc(Cl)c2)CC1 (centres undefined),52.9,i
Nc1ccc(S(N)(=O)=O)cc1,i,nt
NC(=O)c1cc2cc(Br)ccc2oc1=Nc1cccc(F)c1,i,i
SMILES,mHTT CaM bind,Pf apPOL block
Cc1[nH]nc(SCC(=O)Nc2cc(Cl)ccc2O)c1[N+](=O)[O-],52,i
CC(C)n1cc2cc(C(=O)N3CCN(Cc4cccc(F)c4)CC3)sc2c1,71,i
COc1ccc(-c2cc(C(=O)NCc3ccc4c(c3)OCO4)c3ccccc3n2)cc1,i,i
Cc1cc(C(=O)Nc2ccc(NC(=O)c3ccccc3)cc2)ccc1[N+](=O)[O-],i,i
CCCCc1nn(-c2ccccc2)[n+](-c2ccccc2)n1,i,nt
CCOC(=O)N1CCc2nn(CC(=O)Nc3ccc(C)cc3)c(=O)cc2C1,i,i
COc1cc(/C=c2\sc3nc(=O)c(Cc4ccccc4)nn3c2=O)ccc1OCC(C)C,i,i
OC[C@@H]1[C@@H](c2ccc(Cl)cc2)C(c2ccccc2)=NN1c1ccccc1,86.4,i
O=C(NCc1ccco1)C1(c2cccs2)CCCC1,i,i
O=C(NCC1CCN(Cc2ccco2)CC1)NC1CC1,i,i
Cc1cccn2c(=O)c(/C=C3\SC(=S)N(CC4CCCO4)C3=O)c(N3CCCC3)nc12 (centres undefined),i,nt
O=C(CCCN1C(=O)c2ccccc2C1=O)Nc1ccccc1C(=O)N1CCCCCC1,i,i
COc1ccc(CNC(=O)c2cnn3c(C)c(Cc4cc(C)ccc4C)c(C)nc23)cc1,i,i
COc1ccc(OC)c(NC(=O)N2CCc3cn(C)c4cccc(c34)C2)c1,62,i
CCCCCCN1C[C@@H](n2cc(-c3ccc(F)cc3)nn2)[C@H](O)C[C@@H]1c1ccc(OC)cc1,i,i
Cc1cc(/C=C2\C(=O)NC(=O)N(c3ccccc3)C2=O)c(C)n1-c1cccc([N+](=O)[O-])c1,59,i
O=C(CC1CC1)NC1CCc2[nH]c3ccc(Cl)cc3c2C1 (centres undefined),87.6,i
O=C(O)C1CC(=O)N(Cc2ccc(Cl)cc2)C(=Nc2ccc(F)cc2)S1 (centres undefined),i,i
CCCSc1nnc2c(n1)OC(c1cccnc1)Nc1ccccc1-2 (centres undefined),i,52
Cc1cc(C(=O)Nc2nnc(-c3ccno3)o2)no1,i,i
Cc1ccnc(NC(=O)C2c3ccccc3C(=O)N3CCc4ccccc4C23)c1 (centres undefined),i,i
Cc1ccc(C)c(-c2nc(-c3ccc4c(c3)oc(=O)n4C)no2)c1,i,i
O=C(O)C1C2CC3C1C(=O)Oc1ccccc1C1c4sc(=O)[nH]c4SC2C13 (centres undefined),i,i
O=C(COc1ccccc1F)N1CC(c2nc3ccccc3[nH]2)C1,i,i
Clc1ccc(Cn2cnc3ccccc32)cc1Cl,52,i
SMILES,mHTT CaM bind,Pf apPOL block
Cc1ccccc1Nc1nccc(C2CCCN(C(=O)COc3ccc(F)cc3)C2)n1 (centres undefined),90,i
c1ccc(N2N=C3N(c4ccccc4)C2N3c2ccccc2)cc1,77.0,nt
Cc1cc(C)cc(N2COc3cc4c(cc3C2)OCO4)c1,53.0,i
Cc1ccc(-c2nn(-c3ccccc3)cc2/C=C2/N=C(c3ccccc3)OC2=O)o1,i,i
Nc1nc2c(nc(N=Nc3c(O)[nH]c4ccccc34)n2C2OC(CO)C(O)C2O)c(=O)[nH]1 (centres undefined),63,nt
CC(=O)NCCc1csc(C2CCCN(C(=O)c3ccc(Cl)cc3)C2)n1 (centres undefined),i,i
CCOc1ccc(OCCNC(=O)c2cccs2)cc1,i,i
Cc1scc2nc(C(=O)NCc3ccccc3)nc(N(C)C)c12,i,i
O=[N+]([O-])c1ccccc1OCC(O)CN1CCN(c2cccc(Cl)c2)CC1 (centres undefined),i,i
Cc1ncsc1CN1CCC(c2nc(-c3ccc(F)cc3)n[nH]2)CC1,i,i
O=C(CC1CCN(C(=O)c2ccccc2Cl)CC1)NCCc1c[nH]c2ccccc12,70.8,i
COc1ccc(N2CC(c3nnc(NC(=O)Cc4cccc(OC)c4)o3)CC2=O)cc1 (centres undefined),53,i
CCn1c(/C=C/c2ccccc2Cl)nc2ccccc2c1=O,i,i
CCOC(=O)N1CCN(C(=O)c2cc(-c3ccco3)[nH]n2)CC1,i,i
CCCOc1ccc(C=Nc2ccc(S(=O)(=O)Nc3ccccn3)cc2)cc1,i,i
COC(=O)C1=C(N)Oc2c(oc(CO)cc2=O)C1c1ccccc1OC (centres undefined),i,i
COc1ccc(NC(=O)c2ccccc2C)c(OC)c1,i,i
O=C1C[C@@H]2CCN3C(=O)CCC[C@@H]([C@H]23)[C@@H]1Cc1ccccc1,i,i
O=C1C(Nc2ccc(Cl)cc2)=C(n2nnc3ccccc32)C(=O)c2ccccc21,i,i
O=C(COc1cc(Cl)c(Cl)cc1Cl)NC1=NCCS1,i,i
CCCCN(C)CCCNC(=O)CC(C(=O)N1CCc2ccccc21)n1ccnc1 (centres undefined),i,i
COc1ccccc1C(=O)N1CCCC(c2ccnc(-c3ccc(C)cc3)n2)C1 (centres undefined),i,i
O=[N+]([O-])c1cccc(Cl)c1N1CCN(c2ccc([N+](=O)[O-])c3cccnc23)CC1,i,i
Cc1ccnc(NC(c2ccc(N(C)C)cc2)c2ccc3cccnc3c2O)c1 (centres undefined),100,i
O=C(Cc1cccc(F)c1)N1CCCC(c2ccnc(-c3cccc(F)c3)n2)C1 (centres undefined),i,i

# Source: PubChem BioAssay (University of Kansas High Throughput Screening Laboratory)
